# From PubChem BioAssay (NCI)
# Compounds without any hit were thinned out: in the full panel of roughly 83,000, 20% have a hit.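 Compound tested at a single concentration for 48 hours in 96-well plates; a percent growth value below 10 was scored as active.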 Unmarked numbers belong to inactive results. The source made the active and inactive calls.
# Columns and labels:
# Assay in all cases: NCI-60 one-dose screen, 48 h (100 = growth as untreated, 0 = no growth, -100 = all killed)
# SR leukemia = conditions: 10 µM unless noted
# RPMI-8226 leukemia = conditions: 10 µM unless noted
# OVCAR-8 ovarian = conditions: 10 µM unless noted
# OVCAR-5 ovarian = conditions: 10 µM unless noted
# OVCAR-4 ovarian = conditions: 10 µM
# SK-OV-3 ovarian = conditions: 10 µM unless noted
# IGROV1 ovarian = conditions: 10 µM unless noted
# OVCAR-3 ovarian = conditions: 10 µM unless noted
# HS 578T breast = conditions: 10 µM unless noted
# NCI/ADR-RES ovarian = conditions: 10 µM unless noted
SMILES,growth (SR leukemia),growth (RPMI-8226 leukemia),growth (OVCAR-8 ovarian),growth (OVCAR-5 ovarian),growth (OVCAR-4 ovarian),growth (SK-OV-3 ovarian),growth (IGROV1 ovarian),growth (OVCAR-3 ovarian),growth (HS 578T breast),growth (NCI/ADR-RES ovarian)
c1nc(N2CCOCC2)c2[nH]ccc2n1,92%,94.1%,106%,116%,106%,110%,112%,118%,96.7%,–
Cn1cc(-c2noc(-c3cn(C)c4ncc(Br)cc34)n2)c2cc(Cl)ccc21,44.3%,87.6%,99.7%,70.5%,-25.7% (active),62.8%,54.2%,44.2%,65.8%,58.5%
Cc1ccc(N)c(O)c1,112%,61.9%,96%,108%,84.2%,112%,69.6%,87.7%,92.9%,92.8%
CCn1cc(-c2ccnc(NCCNS(=O)(=O)c3ccc(Br)cc3)c2)c(-c2cccc(OC)c2)n1,42.2%,25%,63.5%,97.6%,55.3%,76.6%,60.8%,78.3%,78.5%,73.9%
O=C(O)c1cccc(CN2CCN(c3cc4c(cc3F)c(=O)c(C(=O)O)cn4C3CC3)CC2)c1O,87.5%,103%,96.7%,102%,114%,101%,101%,106%,103%,101%
COc1ncnc2c(-c3ccccc3)cn(COCc3ccccc3)c12,18.2%,29.2%,26.6%,110%,54.4%,82.7%,71%,62.8%,81.2%,–
CCOC(=O)CCC[P+](c1ccccc1)(c1ccccc1)c1ccccc1,59.5%,41.9%,82.2%,95.1%,81.7%,98.9%,65.8%,45.9%,92.9%,105%
COC(=O)[C@H](CC(C)C)NC(=O)NC(=O)NC(=O)CI,-51% (active),61.6%,73.3%,86.9%,59%,92.4%,62%,-74.1% (active),106%,92.2%
CC/C=C(\C)C(CCC)(CN=O)C(=O)OCC (stereo not drawn),87.6%,96.3%,105%,113%,110%,99.9%,118%,127%,143%,108%
Cc1ccc(S(=O)(=O)NCCCNc2nccc(-c3c(-c4cccc(F)c4)nc4occn34)n2)cc1,87.9%,54.8%,65%,96.5%,73.4%,68.3%,48.1%,89.7%,68%,85%
Cc1cccc(/C=C2\N=C(c3ccccc3)N(c3ccc(S(N)(=O)=O)cc3)C2=O)c1,69.6%,99.3%,73%,99.1%,77.1%,98.8%,96.2%,102%,76.1%,88.7%
O=C1NC(=O)C(Cc2ccc(OCc3ccc(-c4cc(F)c(F)c(F)c4)cc3)cc2)S1 (stereo not drawn),83.8%,69%,90.2%,93.4%,68.7%,87.5%,69.3%,88.3%,83.5%,82.1%
O=C(Nc1ccc(Cl)c(C(F)(F)F)c1)Nc1ccc(-c2cccnc2)cc1N1CCC(CO)CC1,2.35% (active),12.1%,26.8%,39.4%,43.8%,32.6%,61.4%,38%,34.4%,26.2%
Cc1ccc(-c2cc(O)c(-c3ccc(C)cc3C)cc2O)c(C)c1,7.1% (active),37.2%,47.7%,96.9%,41.2%,82.7%,86.9%,67.8%,87.9%,52.2%
Cn1cc(-c2noc(-c3cn(C)c4ncc(F)cc34)n2)c2ccccc21,69.1%,78.2%,40%,75.1%,-29.4% (active),7.74% (active),45%,32.5%,30.9%,58.2%
Cn1ncc2c(Nc3ccc(O)cc3)nc(Cl)nc21,75.3%,79.4%,104%,105%,105%,105%,92.9%,117%,102%,97.3%
O=C(OCc1ccc2c(Cl)cc(Cl)c(O)c2n1)N1CCNCC1,14.5%,44.2%,28.7%,55.5%,23.4%,40.9%,34.8%,33.8%,53.4%,9.22% (active)
CN(C)c1ccc(N=Nc2ccc3ccccc3c2)cc1,61.8%,79.7%,98.2%,104%,76.7%,96%,77.8%,88.7%,98.4%,98.1%
CC1Cc2c(Cl)ncnc2N(C)c2ccccc21 (stereo not drawn),6.5% (active),12.2%,10.7%,41.8%,21.5%,15.8%,50.5%,10.6%,24.6%,16.6%
CC(C)C1=NOC(=O)C1=Cc1cn(-c2ccccc2)nc1-c1ccc(Cl)cc1,-22% (active),-28.5% (active),79.2%,99.1%,98.2%,106%,79.6%,86.2%,77.4%,91.7%
Oc1c(CNCCNCc2cc(Cl)cc(Cc3ccccc3)c2O)cc(Cl)cc1Cc1ccccc1,5.69% (active),20.8%,14.3%,52.9%,27.1%,15.4%,12.8%,29.5%,40.7%,8.69% (active)
O=C(NCCCNC(=O)OCc1ccc2cccc(O)c2n1)OCc1ccc2cccc(O)c2n1,12.1%,18.4%,23%,59.9%,39.2%,76.6%,24.1%,14.8%,57.2%,41.5%
Cc1cc(C)nc(SCC(=O)Nc2cccc(N=Cc3ccccc3O)c2)n1,109%,96.9%,103%,100%,86.1%,94.5%,108%,105%,97.2%,100%
O=C(CCNCc1ccccc1)c1ccccc1,109%,105%,112%,103%,119%,109%,114%,102%,110%,105%
Cc1ccc(Oc2c(/C=N/NC(=O)Cn3c(=O)sc4ccccc43)c(C)nn2-c2ccccc2)cc1,41.8%,32.8%,54.8%,74.1%,46.2%,66.6%,44.4%,54.2%,63.2%,50.2%
COc1ccc(C(=O)CSc2nccc(Nc3ccc(C(=O)O)cc3)n2)cc1,91.4%,109%,94.8%,103%,108%,99.1%,91.8%,100%,84.4%,103%
CC1Cc2ccc(OCCN(C)C)cc2C1=O (stereo not drawn),101%,88.4%,101%,105%,110%,97.8%,106%,110%,97.3%,107%
Cc1cc(C)c(O)c(CNCCCNCc2cc(C)cc(C)c2O)c1,-30.5% (active),28.5%,82.2%,74.6%,88.3%,89.3%,62%,77%,11.2%,72.5%
